Bioassay records (PubChem BioAssay)
Luc counter – Kinase-Glo luciferase inhibition (counter-screen). 0.28% of 200,000 active. Kinase-Glo luciferase, ATP luminescence, 8 min. Potency, µM (highest dose often 38.3 µM), without a hit: at the highest dose activity change, negative = inhibition, actives largely listed as inhibitors; further: nearly all actives have a fitted effect of over 60% in size
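Substrate mix (final 50 mM imidazole pH 7.2, 50 mM KCl, 7 mM MgCl2, 10 uM ATP, 0.01% Tween 20, 0.05% BSA) plus pin-tool compound, then Kinase-Glo detection mix; 8 min ambient, luminescence read.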
RORg inh – ROR gamma (mouse) transcription inhibition. 5.4% of 310,000 active. Drosophila S2 Gal4-RORgamma UAS-luciferase reporter, 20 h. AID 2551. Potency, µM (highest dose often 53.6 µM), for the others: at the top dose activity change, negative = inhibition, actives largely listed as inhibitors; further: nearly all actives have a fitted effect of over 60% in size
Target sequence (P51450 whole entry, looked up, the tested form may be a part): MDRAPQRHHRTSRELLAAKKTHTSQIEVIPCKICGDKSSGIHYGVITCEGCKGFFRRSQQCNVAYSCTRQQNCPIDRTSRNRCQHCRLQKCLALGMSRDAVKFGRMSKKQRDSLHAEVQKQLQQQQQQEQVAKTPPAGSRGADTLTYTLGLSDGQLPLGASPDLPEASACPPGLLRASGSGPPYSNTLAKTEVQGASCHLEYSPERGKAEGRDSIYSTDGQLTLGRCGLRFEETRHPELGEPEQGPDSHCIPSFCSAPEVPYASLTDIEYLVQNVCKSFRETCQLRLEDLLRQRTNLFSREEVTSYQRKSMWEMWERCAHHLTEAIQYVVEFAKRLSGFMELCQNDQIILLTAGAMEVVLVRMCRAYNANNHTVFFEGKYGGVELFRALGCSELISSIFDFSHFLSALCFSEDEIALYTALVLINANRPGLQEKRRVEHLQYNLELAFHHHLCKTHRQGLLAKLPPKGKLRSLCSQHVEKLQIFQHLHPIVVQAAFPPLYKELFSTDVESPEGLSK
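Read-out: Photinus luciferase luminescence; inhibitors lower reporter signal. Insect Schneider cells with Gal4-ROR gamma fusion under metallothionein promoter, UAS reporter; 700 uM final copper sulfate induction, 20 hr, ambient temperature.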
VP16 counter – inhibits Gal4-VP16 luciferase reporter, ROR gamma counter-screen. Drosophila S2 Gal4-VP16 UAS-luciferase, luminescence, 20 h. Potency, µM (series often up to 53.6 µM), without a hit: at the highest dose activity, negative = inhibition, most hits filed as inhibitors. 3.5% of 310,000 active. AID 2546;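 further: Gal4-VP16 expression switched on by copper sulfate through the metallothionein promoter; nearly all actives have a fitted effect of over 50% in size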
* marks the source's active call; other numbers are inactive results; ? = inconclusive; · = not tested or not shown; [ ] = another dose, or the depositor's remark. Rows were chosen to be rich in hits. Some 6.2% of all compounds tested hit in one or more screens of this group. The call rests on the fitted dose curve; in most records, active means well fitted curve in the direction sought with a large enough effect; inconclusive means small, poorly fitted or top-dose-only effect, or another doubt; inactive means no such curve, though single readings can be large; an effect the other way counts as inactive or inconclusive. On the % scale 0 is the no-effect control and ±100 the full control effect; potency means the concentration at half of the fitted maximal effect.

SMILES	Luc counter	RORg inh	VP16 counter
CCc1cc(SC#N)ccc1N	-2%	?	?
COc1cc2c(cc1OC)CN(C(=O)c1ccc(OC)c(S(=O)(=O)N3CCOCC3)c1)CC2	-2%	-5%[10 µM]	-10%
COc1cc(C2Oc3ccccc3C=C2[N+](=O)[O-])cc(OC)c1OC (stereo unspecified)	·	?	13µM*
Cc1nnc(NC(=O)c2ccc(S(=O)(=O)N3CC(C)OC(C)C3)cc2)o1 (stereo unspecified)	·	4.5µM*	4µM*
O=C(N/N=C/c1cccs1)c1ccc2nc[nH]c2c1	-3%	13%	-4%
O=C1C2C3c4ccccc4C(c4ccccc43)[C@@H]2c2nc3ccccc3n21 (stereo partly specified)	-3%	11µM*	-9%
CC(C)(C)OC(=O)NCc1ccc(NC(=O)c2nc[nH]c2C(=O)N[C@@H](Cc2ccccc2)C(=O)OC(C)(C)C)cc1	·	7.1µM*	11µM*
CCCCCNC(=O)c1cc(S(=O)(=O)N2CCCCC2)ccc1F	2%	-2%	-2%
O=C(/C=C/c1cccs1)Nc1nc(-c2ccccc2)cs1	3%	?	0%
CC(=O)NCCc1c(C)n(Cc2ccccc2)c2ccccc12	·	19%	-15%
CC(=O)N1CCC2(CC1)C/C(=N\NC(=S)Nc1ccc(C)cc1)c1cc(O)ccc1O2	2%	10µM*	?
O=c1c(O)c(-c2ccccc2)oc2cccc(O)c12	-1%	4µM*	7.9µM*
CC(C)Cn1c(C(C)C)nc([N+](=O)[O-])c1Sc1ccc(Cl)cn1	-1%	5%	-5%
CCCC[C@@H](NC(=O)[C@@H](Cc1cn(C(=O)OC)c2ccccc12)NC(=O)[C@H](CC(C)(C)C)NC(=O)N1[C@H](C)CCC[C@@H]1C)C(=O)O	0%[39.9 µM]	-1%	8%
OCC1OC([S-])[C@H](O)C(O)C1O.[Au+] (stereo partly specified)	-7%	-9%	6.3µM*
CC(=O)Nc1ccc(NC(=O)c2ccco2)cc1	14%	-4%	7%
CCCc1cc(=O)[nH]c(SCC)n1	0%	12%	-1%
Cc1cc(NC(=O)CC(C)C)c(=O)n(Cc2cccc(F)c2)c1	·	-7%[1.91 µM]	5%
CC1CCN(CCCC(=O)c2ccc(F)cc2)CC1	·	25%	1%
CCC(=O)Nc1cc(SCCO)cc([N+](=O)[O-])c1	-6%	?	0%
CCNc1ncc2nc(-c3ccccc3)c(=O)n(C)c2n1	·	2%	22%
Nc1nc(SCc2cccc([N+](=O)[O-])c2)n[nH]1	·	6%	-7%
CCOc1ccc2[nH]c3c(NCCc4ccc(OC)c(OC)c4)ncnc3c2c1	·	5%	-22%
CCCCCCCCCn1c2c(c(=N)c3c1CCC3)CCCC2	0%	4µM*	?
CC(=O)COC(=O)c1cc(-c2ccc(C)cc2)nc2ccccc12	1%	?	?
SMILES	Luc counter	RORg inh	VP16 counter
CCC(C)c1ccc(NC(=S)N2CCN(c3ccccn3)CC2)cc1 (stereo unspecified)	·	?	13µM*
O=C(c1ccc(Br)cc1)C(CN1CCOCC1)c1ccccc1 (stereo unspecified)	·	16µM*	20µM*
Clc1cc(Cl)c(OCC#CI)cc1Cl	·	7.1µM*	5.6µM*
COc1cc2cccc(OC)c(=O)c2c(O)c1OC	-1%	13%[10 µM]	-2%
CCOC(=O)CNC(=O)O[C@@H]1Cc2cc(OC)ccc2O[C@H]1c1cccc(OC)c1	-1%	3%	9%
C/C(=N\NC(=S)NC1CCCCC1)c1ccccc1	-1%	?	?
Cn1nnc(NC(=S)NC(=O)c2cccs2)n1	0%	8.9µM*	13µM*
O=C1/C(=C/c2ccc(O)c([N+](=O)[O-])c2)SC(=S)N1Cc1ccccc1	-5%	-2%	-1%
Oc1[nH]c2ccc(Br)cc2c1N=NC(=S)Nc1ccc(F)cc1	·	0.79µM*	7.9µM*
Cc1onc(-c2ccccc2)c1C(=O)NCc1ccc2c(c1)OCO2	-1%	?	-41%
COc1cc(C(=O)N/N=C/C2CC=CCC2)cc(OC)c1OC (stereo unspecified)	2%	-36%	?
CCC(CC)C(=O)c1c[nH]c(C(=O)N2CCN(c3ccc(OC)cc3)CC2)c1	-1%	17%	-2%
CCC(NC(=S)NC1CCCCC1)c1ccc(C)cc1 (stereo unspecified)	·	2.8µM*	5µM*
Cc1ccc(NC(=O)c2cc(N3C(=O)C=CC3=O)ccc2N2CCOCC2)cc1	1%	7.1µM*	7.9µM*
CSCC[C@H](NC(=O)[C@H](CC(C)C)NC(=O)CNC(=O)[C@H](Cc1ccc(O)cc1)NC(=O)[C@H](Cc1ccccc1)NC(=O)[C@H](CCCCN)NC(=O)[C@H](CC(N)=O)NC(=O)[C@@H]1CCCN1C(=O)[C@H](CC(=O)O)NC(=O)[C@H](C)NC(=O)[C@@H]1CCC(=O)N1)C(N)=O	·	5%	-4%
CCc1ccc(OCC(=O)Nc2ccc3c(c2)OCCO3)cc1	·	11%	0%
O=C(Cc1ccc([N+](=O)[O-])cc1)c1ccc(O)cc1O	·	31%	-4%
COc1ccc(/C=N/NC(=O)CSCC(=O)Nc2ccccc2)cc1OC	·	15%	-5%
Cc1ccc(NC(=O)Cn2c(O)c(N=NC(N)=O)c3ccccc32)cc1	·	-7%	2%
CCOC(=O)c1sc(NC(=S)NC(=O)c2ccccc2)nc1C	-2%	11%	4%
O=C(Nc1ccccn1)c1ccc(C(=O)Nc2ccccn2)cc1	·	0%	12%
COc1ccc(Cl)cc1NC(=O)c1cccnc1	1%	7%	-2%
Cc1ccc(NCC(=O)N/N=C\c2ccc[nH]2)cc1	·	6.3µM*	?
CCn1c(SCC(=O)NC2CCCCC2)nnc1-c1cccs1	5%	-3%	-3%
CCOc1cc(/C=C(\C#N)C(N)=O)cc(CSc2ccccc2)c1O	·	?	-7%
SMILES	Luc counter	RORg inh	VP16 counter
COC(=O)c1ccccc1NC(=S)NC(=O)c1ccccc1C	2%	7.9µM*	?
Cc1nn(Cc2ccc(C(=O)NN)cc2)c(C)c1Cl	·	?	-8%
N#C/C(=C\c1ccc(O)c(O)c1)C(=O)NCCc1ccccc1	1%	·	·
Oc1ccccc1C1CC(c2cccs2)=NC(c2ccc(Cl)cc2)N1 (stereo unspecified)	2%	?	18%
COc1ccc(-c2coc3cc(O)ccc3c2=O)c(O)c1O	-5%	5%	2%
C=CCn1c(OCc2ccccc2)n[nH]c1=S	·	4µM*	18µM*
CN(C)c1ccc(-c2ccncc2)cc1	14%	-17%	14%
C(=N\N1CCN(C2c3ccccc3-c3ccccc32)CC1)/c1ccccn1	-1%	7.1µM*	?
O=S(=O)(Nc1nc2ccccc2nc1N1CCc2ccccc2C1)c1ccc(Br)cc1	-8%	7.9µM*	?
COc1cc([N+](=O)[O-])ccc1NC(=S)NC(=O)CC(C)(C)C	-1%	10µM*	-6%
O=C(c1ccccc1)c1ccc(Cn2cc(-c3ccccc3)nn2)cc1	·	?	10µM*
Cc1ccccc1NC(=O)CN(C)S(=O)(=O)c1ccc(-c2ccc(=O)[nH]n2)s1	·	-9%	4%
CCCCCc1ccc(OCCC[n+]2ccccc2)c(CCCCC)c1	·	10%	-15%
